High-throughput results deposited in PubChem BioAssay by NMMLSC.
Compounds with a hit are over-represented: about 1.8% of the library has one in this group of screens.
Myeloid diff 2: myeloid differentiation induction. ER-HoxA9 myeloid progenitors, lysozyme-GFP differentiation, flow cytometry. calls only at 10 µM. actives 1% (n = 360,000). AID 624256;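 active means normalized GFP-positive differentiation at or above the plate's own cutoff, the solvent-only control mean plus 3 SD; inconclusive means no clear call, values can overlap the other calls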;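 further: cells exposed to compound for four days before flow analysis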
ABCB6 inh MLPCN: human ABCB6 transporter inhibition; K562-ABCB6 porphyrin accumulation, flow cytometry, 1 h; active compounds read low; fluorescence ratio to DMSO, % at 10 µM; actives 0.19% (n = 360,000);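 active means fluorescence ratio to DMSO below 75%, the collection mean minus 3 SD; inconclusive means too few cells collected in the well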;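 further: signal is porphyrin accumulated inside mitochondria; 100% equals median channel fluorescence of DMSO control wells; lower ratio means ABCB6 inhibition with less porphyrin fluorescence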
Target sequence (Q9NP58 whole entry, looked up): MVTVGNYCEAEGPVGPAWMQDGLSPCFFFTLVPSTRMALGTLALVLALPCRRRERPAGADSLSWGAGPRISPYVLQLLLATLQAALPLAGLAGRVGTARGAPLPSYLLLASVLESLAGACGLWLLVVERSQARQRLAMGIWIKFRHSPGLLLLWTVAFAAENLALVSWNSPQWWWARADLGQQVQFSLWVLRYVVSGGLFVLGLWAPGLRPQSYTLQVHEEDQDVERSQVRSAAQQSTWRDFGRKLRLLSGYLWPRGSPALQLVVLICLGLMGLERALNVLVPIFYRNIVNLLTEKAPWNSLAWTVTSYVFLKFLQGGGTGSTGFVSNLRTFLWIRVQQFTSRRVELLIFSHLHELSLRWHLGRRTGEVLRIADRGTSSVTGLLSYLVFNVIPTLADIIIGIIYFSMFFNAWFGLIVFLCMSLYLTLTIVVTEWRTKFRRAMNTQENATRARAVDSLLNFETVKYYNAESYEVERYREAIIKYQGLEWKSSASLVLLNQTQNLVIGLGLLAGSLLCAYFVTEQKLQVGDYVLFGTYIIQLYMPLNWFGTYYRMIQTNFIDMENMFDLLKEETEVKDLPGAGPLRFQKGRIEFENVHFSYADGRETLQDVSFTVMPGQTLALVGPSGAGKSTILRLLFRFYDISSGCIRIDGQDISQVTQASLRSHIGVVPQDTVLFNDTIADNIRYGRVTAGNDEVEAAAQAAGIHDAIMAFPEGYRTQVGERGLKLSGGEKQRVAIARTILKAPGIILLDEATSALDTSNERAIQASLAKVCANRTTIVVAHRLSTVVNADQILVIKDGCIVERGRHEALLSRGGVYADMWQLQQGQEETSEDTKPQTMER
Exocytosis inh: blocks lytic granule exocytosis; inhibition, % at 10 µM; AID 651702; TALL-104 LAMP-1 surface exposure, flow cytometry; cells stimulated with thapsigargin and PMA; actives 0.66% (n = 360,000);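 active means inhibition above about 55%, limit read from the data; inconclusive means no clear call, values can overlap the other calls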
Numbers without * were called inactive; i = inactive; u = inconclusive; x = no result shown; + = active, no number.

SMILES	Myeloid diff 2	ABCB6 inh MLPCN	Exocytosis inh
O=C(Nc1ccccc1Cl)C1CCCN(S(=O)(=O)c2cccc3cccnc23)C1 (centres undefined)	u	98	2
COC(=O)C[C@@H]1OC[C@H](C)N1S(=O)(=O)c1ccc(C)cc1	i	x	-2
COC(=O)[C@H]1[C@H]2C[C@@H]3c4[nH]c5cc(OC)ccc5c4CCN3C[C@H]2C[C@@H](OC(=O)c2ccc(N)cc2)[C@@H]1OC	+	115	3
CC1CCCCC12NC(=O)N(CC(=O)N1CCN(S(=O)(=O)Cc3ccccc3)CC1)C2=O (centres undefined)	i	103	4
Cc1ccc(S(=O)(=O)N(CCCc2c(C)nc[nH]c2=O)c2ccccc2)cc1	i	94	-21
S=c1[nH]nc(C2CCCCC2)n1/N=C/C(Cl)=C\c1ccccc1	+	100	-5
O=S(N1CCc2ccccc21)C12CC3CC(CC(C3)C1)C2 (centres undefined)	+	110	-2
Cc1ccc(C)c(N2N=C(C(=O)N(CC(C)C)c3c(N)n(Cc4ccccc4)c(=O)[nH]c3=O)CCC2=O)c1	i	106	0
CCC(C)/C(C)=N/NC(=O)c1ccc(COc2ccc(Cl)c(C)c2)cc1 (centres undefined)	+	101	-6
COc1ccc(N=C2S/C(=C\c3ccc(OC(C)C(=O)O)c(OC)c3)C(=O)N2CCc2c[nH]c3ccccc23)cc1 (centres undefined)	i	94	2
O=C(Nc1ccc(Br)cn1)c1ccc(COc2c(F)c(F)cc(F)c2F)o1	i	91	-4
CCOC(=O)c1c(C)n(C)c2ccc(OCC(O)Cn3nc(C)cc3C)cc12 (centres undefined)	i	93	-2
COc1ccc(/C=N/NC(C)(C)C)c(OC)c1	i	91	3
O=S(=O)(Nc1ccccc1O)c1ccc(Cl)nc1	i	97	-2
O=C(CCc1nc2ccccc2s1)Nc1cccnc1	i	98	-2
O=C(NCc1ccccc1C(F)(F)F)C1CCC(=O)N(C2CC2)C1 (centres undefined)	i	104	-2
COc1cc2c(cc1OC)C1(Nc3c-2c(-c2ccccc2)nn3-c2ccccc2)C(=O)Nc2ccccc21 (centres undefined)	i	123	5
COc1ccc(C(=O)Nc2cc(C(=O)c3ccccc3)c(C)oc2=O)cc1	i	100	45
CCOc1ccc(N2C(=O)CS/C2=C(\C(Cl)=C(Cl)Cl)[N+](=O)[O-])cc1	+	111	0
NC(=O)c1nsc(C(=O)N(CCc2ccccc2)C(C(=O)NC2CCCC2)c2ccco2)c1N (centres undefined)	i	97	0
CC1CCCCC1N1CN=C(Nc2nc3ccccc3s2)NC1 (centres undefined)	+	106	4
C=CC[C@H](CC(=O)N(CCO)Cc1ccccc1)C(=O)N[C@H](COC(=O)[C@@H](CC=C)Cc1ccc(F)cc1)Cc1ccccc1	i	103	-3
Cc1nc(COC(=O)c2cc(O)c3ccccc3c2O)cs1	i	99	64*
N#CN1CCC(NS(=O)(=O)c2ccc(C(F)(F)F)cc2)C1 (centres undefined)	i	101	-6
Cc1ccc(C)c(NC(=O)COC(=O)CCC(=O)c2cccs2)c1	+	97	-3
SMILES	Myeloid diff 2	ABCB6 inh MLPCN	Exocytosis inh
CCOC1=C2CN(S(=O)(=O)c3ccc(C)cc3)[C@H](c3ccccc3)C[C@H]2[C@H]2C(=O)N(c3ccccc3)C(=O)[C@H]2C1	i	96	-4
C[C@H](CO)N1C[C@H](C)[C@@H](CN(C)Cc2ccccc2)Oc2c(NS(=O)(=O)c3cn(C)cn3)cccc2C1=O	i	88	19
CCOc1ccc(N2CC(C(=O)Nc3nnc(CC)s3)CC2=O)cc1 (centres undefined)	i	101	2
CCCN1CCC(=O)N([C@H](CSc2ccccc2)Cc2ccccc2)CC1	i	104	4
COc1ccc(CN2CCC[C@]3(N[C@H](c4ccccc4)[C@@H]4C(=O)N(C)C(=O)[C@@H]43)C2=O)cc1	i	100	-3
Cc1ccc(-c2nc(CNC(=O)c3ccco3)cs2)cc1	i	91	-2
COc1cc(/C=C2/SC(=S)N(Cc3ccccc3)C2=O)ccc1O	+	494	-4
COc1ccc(-c2nc3ccc(C)cn3c2NCc2ccccc2)cc1SC1CCCCC1	i	117	65*
O=C(CNc1ccc(Br)cc1)NC(=O)NC1CCCCC1	i	100	2
COc1cc2c(cc1N/C=C(\C#N)c1nc(-c3ccccc3)cs1)oc1ccccc12	+	131	0
CC1=C(C(=O)OCc2ccccc2)C(c2ccc([N+](=O)[O-])cc2)NC(=O)N1CCCC(=O)O (centres undefined)	i	99	62*
O=C(NCCCCCCNC(=O)OCc1ccccc1)OCc1ccccc1	i	100	-2
O=S(=O)(c1ccccc1)N1N=C(c2cccs2)CC1c1cccc(O)c1 (centres undefined)	i	109	-1
O=C(N/N=C/c1ccc([N+](=O)[O-])s1)c1ccccc1Br	i	98	1
COc1ccccc1-c1nnc(SCC(=O)Nc2ccc(Cl)cc2Cl)o1	i	104	-7
CCn1c(Cc2cccs2)nnc1SCC(=O)NC1CC1	+	103	-1
O=C(N/N=C\c1c(O)ccc2ccccc12)c1ccc(S(=O)(=O)N2CCCCC2)cc1	+	181	0
COc1ccc(NC(=O)Cc2ccc(Cl)c(Cl)c2)cn1	i	97	0
Cc1ccc2c(c1)[C@H]1[C@H](CO2)[C@H](c2ccccc2)[C@]2(C)C(=O)N(C)CC(=O)N12	i	92	-2
COc1ccc(C(=O)NCC(=O)OCC(=O)NCc2ccc3c(c2)OCO3)cc1	i	99	0
CCOCCCNC(=S)N1CCN(c2nc(-c3ccccc3)cs2)CC1	i	94	9
C[C@H](CO)N1C[C@H](C)[C@@H](CN(C)S(=O)(=O)c2cn(C)cn2)Oc2c(NS(=O)(=O)c3cccs3)cccc2C1=O	i	95	0
Cc1ccc(-n2ncc(C(=O)Nc3cc(Cl)ccc3Cl)c2C2CCNCC2)cc1	i	109	5
O=C(NC(=S)Nc1ccc(N2CCOCC2)c(Cl)c1)C(c1ccccc1)c1ccccc1	i	101	-2
COc1ccc(OC)c(C2=NOC(C(=O)Nc3cccc(C(C)=O)c3)C2)c1 (centres undefined)	+	98	2
SMILES	Myeloid diff 2	ABCB6 inh MLPCN	Exocytosis inh
C[C@@H](c1ccccc1)N1C[C@@H](COCc2ccccc2)Oc2cc(N3CC[C@@H](N(C)C)C3)ccc2S1(=O)=O	i	97	48
COc1ccc2c(c1)CC=C1C2CCC2(C)C(=O)C(=NO)CC12 (centres undefined)	i	102	91*
O=C(NCc1ccc2c(c1)OCO2)C(=O)NCC1OCCCN1S(=O)(=O)c1ccccc1 (centres undefined)	i	95	2
O=C1CC(=C(c2ccccc2)c2ccccc2)C(=O)N1CCCCN1CCN(c2ccccc2)CC1	i	108	58*
COc1ccccc1Cc1c(-c2cccc(Cl)c2)nc2ccc(C)cn12	i	96	5
O=C(Nc1cc(-c2nc3ncccc3o2)ccc1Cl)c1ccc([N+](=O)[O-])o1	x	108	2
